# For some of these results: Measured potencies and affinities stand elsewhere.
# Experiments:
# Design in all cases: scale not given: direction of the effect not stated beside the values
# [1] = biological target: Protein translocase subunit SecA (Escherichia coli (strain K12)) (UniProt P10408); experiment: Assay to Identify E. coli SecA ATPase Inhibitors; assay type: functional; details: 30 µM
# [2] = biological target: T1, Ubiquitin-activating enzyme e1, putative (Leishmania donovani (strain BPK282A1)) (UniProt E9BSI1); experiment: Leishmania donovani Ubiquitin Activating Enzyme (LdE1); assay type: functional; details: 30 µM
# T1 sequence (whole entry): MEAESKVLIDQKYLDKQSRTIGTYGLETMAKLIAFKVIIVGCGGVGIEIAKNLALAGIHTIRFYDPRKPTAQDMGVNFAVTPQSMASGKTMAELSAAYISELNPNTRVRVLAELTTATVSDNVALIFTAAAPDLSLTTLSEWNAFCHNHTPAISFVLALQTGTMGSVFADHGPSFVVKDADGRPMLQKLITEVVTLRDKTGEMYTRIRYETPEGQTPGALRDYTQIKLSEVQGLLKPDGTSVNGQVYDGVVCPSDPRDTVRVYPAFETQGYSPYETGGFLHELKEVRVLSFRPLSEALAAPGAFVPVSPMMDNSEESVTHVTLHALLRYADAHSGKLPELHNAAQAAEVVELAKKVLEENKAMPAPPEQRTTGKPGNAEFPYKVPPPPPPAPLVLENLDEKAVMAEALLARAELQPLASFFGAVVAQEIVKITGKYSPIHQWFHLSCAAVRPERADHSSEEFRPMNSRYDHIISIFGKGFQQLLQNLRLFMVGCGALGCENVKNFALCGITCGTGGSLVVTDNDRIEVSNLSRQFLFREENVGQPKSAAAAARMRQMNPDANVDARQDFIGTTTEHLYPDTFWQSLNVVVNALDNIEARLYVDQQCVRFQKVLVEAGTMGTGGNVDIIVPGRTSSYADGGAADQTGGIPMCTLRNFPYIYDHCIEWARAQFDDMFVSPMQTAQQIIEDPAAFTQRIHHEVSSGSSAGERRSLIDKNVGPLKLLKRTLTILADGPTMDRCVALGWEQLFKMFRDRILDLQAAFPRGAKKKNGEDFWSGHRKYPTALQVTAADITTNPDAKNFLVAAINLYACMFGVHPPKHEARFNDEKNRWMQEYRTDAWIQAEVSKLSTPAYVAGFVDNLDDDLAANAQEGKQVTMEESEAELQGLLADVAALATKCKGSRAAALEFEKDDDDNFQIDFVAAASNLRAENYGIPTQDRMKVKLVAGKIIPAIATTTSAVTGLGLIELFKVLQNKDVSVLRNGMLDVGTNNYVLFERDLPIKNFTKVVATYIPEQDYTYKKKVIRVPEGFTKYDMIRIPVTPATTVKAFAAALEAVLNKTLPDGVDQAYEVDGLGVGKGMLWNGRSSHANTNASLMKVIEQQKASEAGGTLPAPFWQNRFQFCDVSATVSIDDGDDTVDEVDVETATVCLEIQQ
# [3] = biological target: Sialic acid-binding Ig-like lectin 9 (Homo sapiens) (UniProt Q9Y336); experiment: Hs-Siglec9 ALPHAscreen SOP 20170721; details: 10 µM
# Chain of Sialic acid-binding Ig-like lectin 9 (Homo sapiens) (Q9Y336 whole entry): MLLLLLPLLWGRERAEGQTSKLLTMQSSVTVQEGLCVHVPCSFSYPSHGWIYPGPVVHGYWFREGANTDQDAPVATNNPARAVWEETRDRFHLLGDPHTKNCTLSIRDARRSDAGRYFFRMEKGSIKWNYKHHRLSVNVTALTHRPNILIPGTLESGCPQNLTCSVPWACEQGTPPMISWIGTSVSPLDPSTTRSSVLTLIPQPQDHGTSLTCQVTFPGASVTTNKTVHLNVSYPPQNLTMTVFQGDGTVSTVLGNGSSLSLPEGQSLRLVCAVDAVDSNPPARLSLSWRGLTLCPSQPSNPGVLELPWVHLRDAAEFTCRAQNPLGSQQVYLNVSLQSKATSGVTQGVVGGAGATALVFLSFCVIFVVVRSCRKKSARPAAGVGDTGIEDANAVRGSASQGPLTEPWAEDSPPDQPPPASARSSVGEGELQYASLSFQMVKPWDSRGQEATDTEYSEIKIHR
# Trypanosoma cruzi = experiment: Trypanosoma cruzi phosphomannomutase and mannose-1-phosphate guanylyltransferase assay; assay type: functional; details: 10 µM
# [4] = biological target: T2, Arginase-2, mitochondrial (Homo sapiens) (UniProt P78540); experiment: in vitro enzyme assay to detect the production of urea directly proportional to the activity of Arginase II; assay type: functional; details: 33.3 µM; also: in the data most compounds retested in dose-response had high values
# T2 sequence (whole entry): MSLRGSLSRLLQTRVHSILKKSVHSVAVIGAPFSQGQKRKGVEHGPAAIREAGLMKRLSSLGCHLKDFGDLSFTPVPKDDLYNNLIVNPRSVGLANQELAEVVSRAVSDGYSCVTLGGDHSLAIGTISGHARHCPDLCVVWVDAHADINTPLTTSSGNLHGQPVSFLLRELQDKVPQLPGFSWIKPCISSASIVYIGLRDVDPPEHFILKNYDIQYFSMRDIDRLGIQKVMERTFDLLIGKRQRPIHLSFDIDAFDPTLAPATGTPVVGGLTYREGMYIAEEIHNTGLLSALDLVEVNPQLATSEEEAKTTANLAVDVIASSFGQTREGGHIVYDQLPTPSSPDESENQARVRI
# [5] = biological target: T3, Proteasome subunit beta (Trypanosoma cruzi) (UniProt O96673); experiment: Trypanosoma cruzi proteasome chymotrypsin-like activity (TcProtChymo) assay.; also: in the data most compounds retested in dose-response had high values; assay type: functional; details: 9.37 µM
# T3 sequence (whole entry): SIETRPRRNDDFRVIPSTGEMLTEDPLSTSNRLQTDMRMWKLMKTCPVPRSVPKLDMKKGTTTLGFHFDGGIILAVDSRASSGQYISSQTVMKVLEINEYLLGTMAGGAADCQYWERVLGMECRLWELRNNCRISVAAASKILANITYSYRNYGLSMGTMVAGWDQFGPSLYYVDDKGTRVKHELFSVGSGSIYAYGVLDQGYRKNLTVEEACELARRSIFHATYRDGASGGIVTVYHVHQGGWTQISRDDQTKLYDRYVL
# Homo sapiens = species on record: Homo sapiens; experiment: To identify inhibition of the IFN signalling (Jak-Stat) pathway via expression of an eGFP reporter gene under the control of an IFN-stimulated response element (ISRE) containing MxA promoter.; assay type: functional; details: 30 µM
# [6] = biological target: T4, Tyrosyl-tRNA synthetase, putative (Trypanosoma cruzi (strain CL Brener)) (UniProt Q4DSP6); experiment: Trypanosoma cruzi tyrosyl tRNA synthetase (TcYRS) _High Tyrosine SOP; assay type: functional; details: 30 µM; also: in the data most compounds retested in dose-response had high values
# T4 sequence (whole entry): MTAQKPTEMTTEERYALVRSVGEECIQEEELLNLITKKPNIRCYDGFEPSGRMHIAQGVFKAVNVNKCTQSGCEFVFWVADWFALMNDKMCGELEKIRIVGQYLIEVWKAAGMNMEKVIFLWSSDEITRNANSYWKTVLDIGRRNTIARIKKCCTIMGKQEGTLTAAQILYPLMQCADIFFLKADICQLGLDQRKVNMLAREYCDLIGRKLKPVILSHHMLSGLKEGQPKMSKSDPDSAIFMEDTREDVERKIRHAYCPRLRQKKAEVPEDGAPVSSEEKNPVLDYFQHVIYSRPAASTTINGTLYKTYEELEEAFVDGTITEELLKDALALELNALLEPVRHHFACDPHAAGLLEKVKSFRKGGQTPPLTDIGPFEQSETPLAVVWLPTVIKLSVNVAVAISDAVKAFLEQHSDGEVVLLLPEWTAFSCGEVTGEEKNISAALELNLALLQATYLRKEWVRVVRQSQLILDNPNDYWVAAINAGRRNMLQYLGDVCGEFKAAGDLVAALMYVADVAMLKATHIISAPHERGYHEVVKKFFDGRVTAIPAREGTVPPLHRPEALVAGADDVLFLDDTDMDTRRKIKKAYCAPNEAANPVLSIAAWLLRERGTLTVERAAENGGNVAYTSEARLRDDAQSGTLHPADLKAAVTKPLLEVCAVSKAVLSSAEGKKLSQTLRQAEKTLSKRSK
# [7] = biological target: T4, Tyrosyl-tRNA synthetase, putative (Trypanosoma cruzi (strain CL Brener)); experiment: Trypanosoma cruzi tyrosyl tRNA synthetase (TcYRS) SOP; assay type: functional; details: 30 µM
# [8] = biological target: Chromo domain-containing protein 1 (Saccharomyces cerevisiae (strain ATCC 204508 / S288c) (Baker's yeast)) (UniProt P32657); experiment: ScCHD-1 Enzyme Inhibition Assay; assay type: functional; details: 30 µM; also: in the data most compounds retested in dose-response had high values
# Chain of Chromo domain-containing protein 1 (Saccharomyces cerevisiae (strain ATCC 204508 / S288c) (Baker's yeast)) (P32657 whole entry, the tested form may be a part): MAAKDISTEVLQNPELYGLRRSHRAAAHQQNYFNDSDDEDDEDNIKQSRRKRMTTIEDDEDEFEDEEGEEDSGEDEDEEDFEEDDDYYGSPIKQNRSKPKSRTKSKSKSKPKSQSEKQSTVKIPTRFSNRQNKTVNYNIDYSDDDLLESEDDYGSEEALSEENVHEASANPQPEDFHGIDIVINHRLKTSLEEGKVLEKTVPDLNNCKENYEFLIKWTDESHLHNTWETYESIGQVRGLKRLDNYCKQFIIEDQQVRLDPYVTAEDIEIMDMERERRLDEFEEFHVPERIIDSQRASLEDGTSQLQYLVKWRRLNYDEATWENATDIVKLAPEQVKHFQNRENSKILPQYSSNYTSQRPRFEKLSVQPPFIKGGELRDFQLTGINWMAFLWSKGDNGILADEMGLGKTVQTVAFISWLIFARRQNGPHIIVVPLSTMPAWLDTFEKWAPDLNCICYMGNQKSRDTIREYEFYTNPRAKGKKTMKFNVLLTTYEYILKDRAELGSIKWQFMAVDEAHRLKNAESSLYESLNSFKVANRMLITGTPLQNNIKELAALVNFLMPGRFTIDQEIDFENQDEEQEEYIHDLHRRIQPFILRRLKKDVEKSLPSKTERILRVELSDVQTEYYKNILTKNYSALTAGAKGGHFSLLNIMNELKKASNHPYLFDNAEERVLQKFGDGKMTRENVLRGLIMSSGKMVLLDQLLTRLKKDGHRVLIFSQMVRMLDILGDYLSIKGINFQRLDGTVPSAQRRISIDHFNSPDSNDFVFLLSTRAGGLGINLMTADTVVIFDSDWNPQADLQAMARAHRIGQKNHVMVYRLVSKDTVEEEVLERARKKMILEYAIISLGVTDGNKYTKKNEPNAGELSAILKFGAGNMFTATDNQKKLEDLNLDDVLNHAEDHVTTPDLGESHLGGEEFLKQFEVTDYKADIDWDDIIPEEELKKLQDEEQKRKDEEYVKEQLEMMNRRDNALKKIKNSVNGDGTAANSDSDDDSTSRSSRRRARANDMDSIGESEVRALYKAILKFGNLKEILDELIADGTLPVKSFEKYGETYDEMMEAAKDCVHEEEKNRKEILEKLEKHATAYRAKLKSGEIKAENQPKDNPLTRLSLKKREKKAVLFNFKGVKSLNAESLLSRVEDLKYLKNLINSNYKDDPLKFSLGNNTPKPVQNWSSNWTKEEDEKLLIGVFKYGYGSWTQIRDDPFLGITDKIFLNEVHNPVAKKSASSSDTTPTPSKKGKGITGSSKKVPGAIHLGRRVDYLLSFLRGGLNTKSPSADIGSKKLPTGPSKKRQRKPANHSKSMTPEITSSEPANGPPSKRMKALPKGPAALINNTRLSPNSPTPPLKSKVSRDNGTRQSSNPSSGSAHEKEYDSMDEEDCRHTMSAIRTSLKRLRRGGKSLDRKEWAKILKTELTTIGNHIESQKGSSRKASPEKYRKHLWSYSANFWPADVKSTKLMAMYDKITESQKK
# Chain of Protein translocase subunit SecA (Escherichia coli (strain K12)) (P10408 whole entry): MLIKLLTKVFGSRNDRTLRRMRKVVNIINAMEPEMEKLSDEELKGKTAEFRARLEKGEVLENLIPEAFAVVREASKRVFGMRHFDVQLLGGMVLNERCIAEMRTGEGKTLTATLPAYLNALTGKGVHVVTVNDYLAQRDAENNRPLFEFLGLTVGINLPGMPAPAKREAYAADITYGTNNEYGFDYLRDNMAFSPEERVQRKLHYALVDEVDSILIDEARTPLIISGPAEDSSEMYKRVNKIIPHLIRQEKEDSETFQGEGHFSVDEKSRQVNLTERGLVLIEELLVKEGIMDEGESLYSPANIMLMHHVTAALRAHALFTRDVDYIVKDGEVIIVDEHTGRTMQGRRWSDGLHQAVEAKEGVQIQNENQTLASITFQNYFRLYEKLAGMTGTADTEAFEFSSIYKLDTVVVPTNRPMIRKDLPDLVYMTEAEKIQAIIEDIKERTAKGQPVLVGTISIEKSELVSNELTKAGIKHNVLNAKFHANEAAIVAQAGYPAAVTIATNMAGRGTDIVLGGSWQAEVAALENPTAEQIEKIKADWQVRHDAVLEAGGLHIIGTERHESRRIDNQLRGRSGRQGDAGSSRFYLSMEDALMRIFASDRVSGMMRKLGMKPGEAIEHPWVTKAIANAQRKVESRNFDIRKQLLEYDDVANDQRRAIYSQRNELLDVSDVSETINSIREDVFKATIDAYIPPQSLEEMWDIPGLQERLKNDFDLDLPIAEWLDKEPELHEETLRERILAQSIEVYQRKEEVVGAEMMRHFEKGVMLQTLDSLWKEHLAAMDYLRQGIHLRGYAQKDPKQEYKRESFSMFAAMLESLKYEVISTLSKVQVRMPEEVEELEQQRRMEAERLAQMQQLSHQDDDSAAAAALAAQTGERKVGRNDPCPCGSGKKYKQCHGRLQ
Compound,Percent Effect [1],Percent Effect [2],Percent Effect [3],Percent Effect (Trypanosoma cruzi),Percent Effect [4],Percent Effect [5],Percent Effect (Homo sapiens),Percent Effect [6],Percent Effect [7],Percent Effect [8]
Cn1cc(NC(=O)N2CCC(NS(C)(=O)=O)CC2)ccc1=O,1.1%,48.7%,0.0157%,-2.54%,13.9%,1.11%,18.1%,-9.09%,-13.2%,-0.842%
CS(=O)(=O)NCC1CCCN(C(=O)COc2ccc(F)cc2)C1 (stereo not given),-1.75%,10.3%,-7.96%,9.86%,1.23%,3.5%,12.5%,4.31%,-146%,-6.15%
N#Cc1c(C2CC2)cc(-c2ccc(O)cc2)nc1N,-6.18%,2.7%,3.32%,-1.46%,4.54%,23.6%,48.6%,-0.532%,7.32%,-2.85%
COCCc1noc(CN2CCCC2Cn2cc(C)cn2)n1 (stereo not given),-1.35%,8%,1.3%,3.21%,-7.98%,3.31%,-1.19%,0.526%,7.69%,-7.63%
Cc1cc(CNc2cc(Cl)ccc2Cl)no1,-0.772%,0%,3.56%,4.79%,0%,4.69%,8.6%,-11%,6.02%,-0.0633%
CCN1CCC2(CCC(=O)N2Cc2cccc(C)n2)CC1,-2.48%,9.09%,-0.0986%,-0.188%,0.457%,2.49%,-13.7%,7.73%,15%,-11.3%
Cn1ccc2ccc(C(=O)N3CCN(C(=O)N4CCOCC4)CC3)cc21,-5.67%,24.3%,12.2%,9.6%,3.85%,13.2%,14.4%,9.04%,17.1%,-1.13%
CC(C)CN1CCN(C(=O)NCc2cccnc2-n2cccn2)CC1,-3.93%,16%,-3.1%,-6.02%,-2.22%,10.4%,2.63%,5.79%,7.69%,-11.7%
Cc1cc(-c2nn(C)c(Cl)c2CN2CCOCC(O)C2)no1 (stereo not given),-4.83%,13.5%,10%,4.37%,15.7%,13%,15.5%,2.66%,17.1%,-4.79%
CC(=O)N1CCOC2(CCN(C(=O)c3cnoc3C)CC2)C1,-3.9%,-1.3%,2.36%,0.682%,-0.405%,0.441%,-5.16%,2.63%,5.13%,2.4%

# Reference: ChEMBL document CHEMBL3988442, “University of Dundee, Small-Polar-MMV Screening Library” (2021)
